Source: the supplement of paper PMC10105736
A number with no mark means an inactive call.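 Rule for the calls: active = MAPPIT score above the 99th percentile of random reference set scores in the same batch; inactive = at or below it.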

B1: nAChRbeta1 (protein)
chain: MESSCKSWLLCSILVLVAFSLVSASEDEERLVRDLFRGYNKLIRPVQNMTQKVGVRFGLAFVQLINVNEKNQVMKSNVWLRLVWYDYQLQWDEADYGGIGVLRLPPDKVWKPDIVLFNNADGNYEVRYKSNVLIYPTGEVLWVPPAIYQSSCTIDVTYFPFDQQTCIMKFGSWTFNGDQVSLALYNNKNFVDLSDYWKSGTWDIIEVPAYLNVYEGDSNHPTETDITFYIIIRRKTLFYTVNLILPTVLISFLCVLVFYLPAEAGEKVTLGISILLSLVVFLLLVSKILPPTSLVLPLIAKYLLFTFIMNTVSILVTVIIINWNFRGPRTHRMPMYIRSIFLHYLPAFLFMKRPRKTRLRWMMEMPGMSMPAHPHPSYGSPAELPKHISAIGGKQSKMEVMELSDLHHPNCKINRKVNSGGELGLGDGCRRESESSDSILLSPEASKATEAVEFIAEHLRNEDLYIQTREDWKYVAMVIDRLQLYIFFIVTTAGTVGILMDAPHIFEYVDQDRIIEIYRGK
B2: CG5902 (protein)
chain: MSNSHYNNYQQQQPHSSNGDPEYQHQQMVHQPQRFSNGHGMKTVAVPDMCLFCFEVLDCELNNVDGPSVPVFSNDAYPLFVTWKIGRDKRLRGCIGTFSAMELHHGLREYALTSAFKDSRFAPISRDELPRLTVSVSILQNFEEAQGHLDWQLGVHGIRIEFLTERGCKRTATYLPQVATEQGWDQLQTIDSLLRKGGYRAAITPETRKSIKLTRYRSQEIQMHYKEYREYQERRAQFGKVQC

Legend:
Assay in all cases: MAPPIT interaction score (arbitrary units); higher = stronger binary interaction signal, active = hit call of the paper
[1] = target: CG14767; conditions: pair source set: RRS
Method: (§1)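 MAPPIT in HEK293T cells: Drosophila bait and prey ORFs (from the FlyBi ORF collection) were co-transfected in quadruplicate, with two wells stimulated by erythropoietin. Interaction-dependent JAK-STAT activation was read out with a STAT-responsive firefly luciferase reporter. Positive calls use the 99th percentile of random reference set (RRS) scores within each batch […]. Batches Dvs01 and Dvs02 used the N-N configuration and Dvs04 the N-C configuration. Pairs come from FlyBi screens, CuraGen, DPiM, Finley Y2H, Lit-BM-16, Lit-BS-16 and RRS.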

[2] = target: CG30472; conditions: MAPPIT configuration: N-N; pair source set: RRS
Method: as §1

[3] = target: trbd; conditions: MAPPIT configuration: N-N; pair source set: screen_1
Method: as §1
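Note: HEK293T cells with Epo stimulation, STAT-responsive firefly luciferase reporter, fold induction versus unstimulated cells divided by the larger fold induction of two negative controls lacking either bait or prey.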

Binder | MAPPIT interaction score ([1]; MAPPIT configuration: N-C) | MAPPIT interaction score ([1]; MAPPIT configuration: N-N) | MAPPIT interaction score [2] | MAPPIT interaction score [3]
B1 | 0.324 | 0.0737 | -0.0464 | –
B2 | – | – | – | 2.52 (active)
